Reference: PubChem BioAssay (NCI)
“And” between values parts separate entries of the source, which are not always exact repeats. Identical values can stand only once. Compounds without any hit were thinned out: in the full panel of roughly 79,000, 15% have a hit. More than one record can exist for a structure, and the calls need not agree. The source made the active and inactive calls. No stated cut-off is given here; in the data, active means growth inhibition above about 70%; inactive means the rest.

Assays:
[1] = NCI Yeast Anticancer Drug Screen. Data for the rad52 strain (AID 147);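 further: 0% = growth of vehicle-treated control cultures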; conditions: S. cerevisiae rad52 mutant growth inhibition, stronger effect = higher value
Outline: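 Here a repair-compromised yeast strain receives each compound; its growth is then quantified and normalised to vehicle-only controls.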

[2] = NCI Yeast Anticancer Drug Screen. Data for the wt1 strain (AID 149);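 further: 0% = growth of vehicle-treated wt1 cultures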; conditions: S. cerevisiae wt1 strain (SPY 50644) growth inhibition, stronger effect = higher value
Outline: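 The wt1 strain was treated with compounds, and growth was compared with vehicle-treated cultures to give inhibition.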

[3] = NCI Yeast Anticancer Drug Screen. Data for the rad50EPP+ strain (AID 151);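 further: 0% = growth of vehicle-treated control cultures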; conditions: S. cerevisiae rad50 mutant strain, stronger effect = higher value
Outline: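 Read-out is yeast growth inhibition relative to vehicle; cells used were the rad50EPP+ strain.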

[4] = NCI Yeast Anticancer Drug Screen. Data for the mgt1 strain (AID 153); conditions: S. cerevisiae mgt1 mutant growth inhibition, stronger effect = higher value
Outline: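 Measured: inhibition of mgt1 yeast growth by compound, normalized to vehicle-treated cultures.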

[5] = NCI Yeast Anticancer Drug Screen. Data for the rad50 strain (AID 155);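 further: 0% = growth of vehicle-only cultures of the same strain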; conditions: S. cerevisiae rad50 strain growth inhibition, stronger effect = higher value
Outline: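 Cells are treated with compound, grown, and their growth is then scored against vehicle-only cultures of the same repair-deficient yeast strain.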

[6] = NCI Yeast Anticancer Drug Screen. Data for the mec2-1 strain (AID 157); conditions: S. cerevisiae mec2-1 strain, stronger effect = higher value
Outline: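 Using mec2-1 yeast: add compound, measure growth, express inhibition versus vehicle-treated cultures.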

[7] = NCI Yeast Anticancer Drug Screen. Data for the rad14 strain (AID 159);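 further: 0% = growth of vehicle-treated control cultures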; conditions: S. cerevisiae rad14 strain growth inhibition, stronger effect = higher value
Outline: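 Readout: yeast growth inhibition, referenced to vehicle-only cultures. Strain bears a defined alteration in DNA damage repair.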

[8] = NCI Yeast Anticancer Drug Screen. Data for the sgs1 mgt1 strain (AID 161);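 further: 0% = growth of cultures given vehicle only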; conditions: S. cerevisiae sgs1 mgt1 strain, stronger effect = higher value
Outline: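 Percent growth inhibition was derived by comparing compound-exposed mutant yeast with vehicle-exposed cultures. The strain carries alterations in DNA damage repair.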

[9] = NCI Yeast Anticancer Drug Screen. Data for the CLN2oe strain (AID 163);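 further: 0% = growth of vehicle-only control cultures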; conditions: S. cerevisiae CLN2oe strain, stronger effect = higher value
Outline: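 Whole-cell yeast growth assay. A strain engineered for altered cell-cycle control received compound, and inhibition relative to vehicle-treated cultures was recorded.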

[10] = NCI Yeast Anticancer Drug Screen. Data for the cln2 rad14 strain (AID 165);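 further: 0% = growth equal to vehicle treated cultures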; conditions: S. cerevisiae cln2 rad14 strain, stronger effect = higher value
Outline: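 Yeast strain cln2 rad14, bearing defects in cell cycle control and DNA repair, serves as the test system; values reflect growth inhibition compared with vehicle.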

[11] = NCI Yeast Anticancer Drug Screen. Data for the bub3 strain (AID 167); conditions: S. cerevisiae bub3 mutant strain, stronger effect = higher value
Outline: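 Part of a panel of yeast mutants defective in DNA damage repair or cell cycle regulation. Each strain is grown with compound, and inhibition is calculated relative to solvent-treated cultures.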

[12] = NCI Yeast Anticancer Drug Screen. Data for the wt2 strain (AID 169);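 further: 0% = growth of vehicle-treated yeast cultures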; conditions: S. cerevisiae wt2 strain growth inhibition, stronger effect = higher value
Outline: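 Treated yeast vs. vehicle-treated yeast: growth inhibition determined.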

[13] = NCI Yeast Anticancer Drug Screen. Data for the mlh1 strain (AID 171);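 further: 0% = growth of vehicle-treated control cultures of the same strain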; conditions: S. cerevisiae mlh1 strain growth inhibition, stronger effect = higher value
Outline: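 A yeast strain with a defined genetic lesion serves as the test organism. Cultures receive compound or vehicle, and growth is measured.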

[14] = NCI Yeast Anticancer Drug Screen. Data for the sgs1 strain (AID 173);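 further: 0% = growth of vehicle-only control cultures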; conditions: S. cerevisiae sgs1 mutant, stronger effect = higher value
Outline: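 A genetically defined yeast mutant is incubated with the test compound, and its growth is compared to that of the same strain given vehicle.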

[15] = NCI Yeast Anticancer Drug Screen. Data for the mlh1 rad18 strain (AID 175); conditions: S. cerevisiae mlh1 rad18 strain growth inhibition, stronger effect = higher value
Outline: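 Steps: expose repair-defective yeast to compound; measure growth; express inhibition against vehicle-treated controls.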

[16] = NCI Yeast Anticancer Drug Screen. Data for the rad18 strain (AID 177); conditions: S. cerevisiae rad18 mutant growth inhibition, stronger effect = higher value
Outline: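 Measured value is growth inhibition of a yeast strain bearing a DNA repair alteration, referenced to vehicle-treated cells.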

[17] = at 5.0 µM (retest, dose inferred, filed as 0.5)
[18] = at 50.0 µM (retest, dose inferred, filed as 5.0)

## O=c1ccc(=O)n(-c2ccccc2)[nH]1
[1]; at 1.2 µM
  growth inhibition: -29% (inactive)
[1]; at 3.7 µM
  growth inhibition: -11% (inactive)
[1]; at 11.0 µM
  growth inhibition: 17% (inactive)
[1]; at 33.0 µM
  growth inhibition: 79% (active)
[1]; at 100.0 µM
  growth inhibition: 97% (active)
[2]; at 1.2 µM
  growth inhibition: -16% (inactive)
[2]; at 3.7 µM
  growth inhibition: -10% (inactive)
[2]; at 11.0 µM
  growth inhibition: 29% (inactive)
[2]; at 33.0 µM
  growth inhibition: 71% (active)
[2]; at 100.0 µM
  growth inhibition: 95% (active)
[3]; at 1.2 µM
  growth inhibition: -24% (inactive)
[3]; at 3.7 µM
  growth inhibition: -5% (inactive)
[3]; at 11.0 µM
  growth inhibition: 38% (inactive)
[3]; at 33.0 µM
  growth inhibition: 75% (active)
[3]; at 100.0 µM
  growth inhibition: 87% (active)
[4]; at 1.2 µM
  growth inhibition: 0% (inactive)
[4]; at 3.7 µM
  growth inhibition: 19% (inactive)
[4]; at 11.0 µM
  growth inhibition: 35% (inactive)
[4]; at 33.0 µM
  growth inhibition: 70% (active)
[4]; at 100.0 µM
  growth inhibition: 97% (active)
[5]; at 1.2 µM
  growth inhibition: -14% (inactive)
[5]; at 3.7 µM
  growth inhibition: -3% (inactive)
[5]; [17]
  growth inhibition: 25% (inactive)
[5]; at 11.0 µM
  growth inhibition: 28% (inactive)
[5]; at 33.0 µM
  growth inhibition: 82% (active)
[5]; [18]
  growth inhibition: 90% (active)
[5]; at 50.0 µM
  growth inhibition: 85.3% (active) and -33% (inactive)
[5]; at 100.0 µM
  growth inhibition: 95% (active)
[6]; at 1.2 µM
  growth inhibition: -23% (inactive)
[6]; at 3.7 µM
  growth inhibition: -24% (inactive)
[6]; [17]
  growth inhibition: -17% (inactive)
[6]; at 11.0 µM
  growth inhibition: 2% (inactive)
[6]; at 33.0 µM
  growth inhibition: 78% (active)
[6]; [18]
  growth inhibition: 95% (active)
[6]; at 50.0 µM
  growth inhibition: 85% (active) and -26.4% (inactive)
[6]; at 100.0 µM
  growth inhibition: 98% (active)
[7]; at 1.2 µM
  growth inhibition: -12% (inactive)
[7]; at 3.7 µM
  growth inhibition: -9% (inactive)
[7]; at 11.0 µM
  growth inhibition: 4% (inactive)
[7]; at 33.0 µM
  growth inhibition: 60% (inactive)
[7]; at 100.0 µM
  growth inhibition: 96% (active)
[8]; [17]
  growth inhibition: 1% (inactive)
[8]; [18]
  growth inhibition: 84% (active)
[8]; at 50.0 µM
  growth inhibition: 91.3% (active) and -13.6% (inactive)
[9]; at 1.2 µM
  growth inhibition: 7% (inactive)
[9]; at 3.7 µM
  growth inhibition: 20% (inactive)
[9]; at 11.0 µM
  growth inhibition: 29% (inactive)
[9]; at 33.0 µM
  growth inhibition: 71% (active)
[9]; at 100.0 µM
  growth inhibition: 97% (active)
[10]; [17]
  growth inhibition: 18% (inactive)
[10]; [18]
  growth inhibition: 79% (active)
[10]; at 50.0 µM
  growth inhibition: 58.5% (inactive) and -14.5% (inactive)
[11]; at 1.2 µM
  growth inhibition: -13% (inactive)
[11]; at 3.7 µM
  growth inhibition: -23% (inactive)
[11]; [17]
  growth inhibition: 41% (inactive)
[11]; at 11.0 µM
  growth inhibition: 2% (inactive)
[11]; at 33.0 µM
  growth inhibition: 83% (active)
[11]; [18]
  growth inhibition: 97% (active)
[11]; at 50.0 µM
  growth inhibition: 86.2% (active) and -25.4% (inactive)
[11]; at 100.0 µM
  growth inhibition: 98% (active)
[12]; at 1.2 µM
  growth inhibition: -15% (inactive)
[12]; at 3.7 µM
  growth inhibition: -10% (inactive)
[12]; at 11.0 µM
  growth inhibition: 1% (inactive)
[12]; at 33.0 µM
  growth inhibition: 66% (inactive)
[12]; at 100.0 µM
  growth inhibition: 93% (active)
[13]; at 1.2 µM
  growth inhibition: -2% (inactive)
[13]; at 3.7 µM
  growth inhibition: -4% (inactive)
[13]; at 11.0 µM
  growth inhibition: 30% (inactive)
[13]; at 33.0 µM
  growth inhibition: 87% (active)
[13]; at 100.0 µM
  growth inhibition: 99% (active)
[14]; at 1.2 µM
  growth inhibition: 15% (inactive)
[14]; at 3.7 µM
  growth inhibition: 27% (inactive)
[14]; at 11.0 µM
  growth inhibition: 58% (inactive)
[14]; at 33.0 µM
  growth inhibition: 89% (active)
[14]; at 100.0 µM
  growth inhibition: 98% (active)
[15]; [17]
  growth inhibition: 38% (inactive)
[15]; [18]
  growth inhibition: 95% (active)
[15]; at 50.0 µM
  growth inhibition: 79.4% (active) and -20.1% (inactive)
[16]; at 1.2 µM
  growth inhibition: -20% (inactive)
[16]; at 3.7 µM
  growth inhibition: 3% (inactive)
[16]; at 11.0 µM
  growth inhibition: 47% (inactive)
[16]; at 33.0 µM
  growth inhibition: 84% (active)
[16]; at 100.0 µM
  growth inhibition: 94% (active)

## O=C1C=C(Cl)C(=O)C(c2ccc(Cl)cc2)=C1
[1]; at 1.2 µM
  growth inhibition: -33% (inactive)
[1]; at 3.7 µM
  growth inhibition: -7% (inactive)
[1]; at 11.0 µM
  growth inhibition: 11% (inactive)
[1]; at 33.0 µM
  growth inhibition: 98% (active)
[1]; at 100.0 µM
  growth inhibition: 96% (active)
[2]; at 1.2 µM
  growth inhibition: 1% (inactive)
[2]; at 3.7 µM
  growth inhibition: 5% (inactive)
[2]; at 11.0 µM
  growth inhibition: 21% (inactive)
[2]; at 33.0 µM
  growth inhibition: 97% (active)
[2]; at 100.0 µM
  growth inhibition: 97% (active)
[3]; at 1.2 µM
  growth inhibition: 40% (inactive)
[3]; at 3.7 µM
  growth inhibition: 49% (inactive)
[3]; at 11.0 µM
  growth inhibition: 83% (active)
[3]; at 33.0 µM
  growth inhibition: 98% (active)
[3]; at 100.0 µM
  growth inhibition: 96% (active)
[4]; at 1.2 µM
  growth inhibition: 2% (inactive)
[4]; at 3.7 µM
  growth inhibition: 39% (inactive)
[4]; at 11.0 µM
  growth inhibition: 82% (active)
[4]; at 33.0 µM
  growth inhibition: 98% (active)
[4]; at 100.0 µM
  growth inhibition: 97% (active)
[5]; at 1.2 µM
  growth inhibition: -4% (inactive)
[5]; at 3.7 µM
  growth inhibition: -1% (inactive)
[5]; [17]
  growth inhibition: 21% (inactive)
[5]; at 11.0 µM
  growth inhibition: 44% (inactive)
[5]; at 33.0 µM
  growth inhibition: 97% (active)
[5]; [18]
  growth inhibition: 97% (active)
[5]; at 50.0 µM
  growth inhibition: 91.5% (active)
[5]; at 100.0 µM
  growth inhibition: 97% (active)
[6]; at 1.2 µM
  growth inhibition: 0% (inactive)
[6]; at 3.7 µM
  growth inhibition: 34% (inactive)
